Only some compounds are listed: those with a hit (about 13% of all), similar ones and a draw of the others.
Lamin A splicing = qHTS Assay for Modulators of Lamin A Splicing. Potency, µM (top dose mostly 46.1 µM), most hits filed as inhibitors. AID 1487, 2009. HeLa LMNA splicing GFP/RFP minigene ratio, 48 h. 200,000 tested, 0.01% active; active = well fitted inhibition curve with a large enough effect in the signal ratio, with a control signal flat, not every such curve was filed as active; inconclusive = small, poorly fitted or top-dose-only effect, or effect the other way, or a change in a side signal; the % refers to the signal ratio
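Read-out is the ratio of GFP to DsRed2 object intensity, acquired by 488 nm laser-scanning cytometry on HeLa lamin A-EGFP minigene reporter cells. Compound incubation 48 hrs at 37 °C in Opti-MEM with 2% FBS; DMSO 0.5% final.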
G9a block = qHTS Assay for Inhibitors of Histone Lysine Methyltransferase G9a | Histone-lysine N-methyltransferase EHMT2 (Homo sapiens), Q96KQ7 | AID 504332, 2011 | G9a H3K9 monomethylation, AlphaScreen, 2 h | Potency, µM (top dose mostly 102 µM), usual class: inhibitors | 350,000 tested, 8.8% active; also: nearly all actives have a fitted effect of over 75% in size
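Using a bead-based AlphaScreen, monomethylated H3K9 product from 2 h room-temperature reactions (G9a 20 nM, peptide 500 nM, SAM 20 uM) was detected with 0.5 ug/mL rabbit anti-H3K9me1 antibody.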
miR-21 reporter = qHTS Assay for Modulators of miRNAs and/orActivators of miR-21 | HeLa miR-21 FLuc reporter, luciferase, 48 h | Potency, µM (highest dose often 38.3 µM), actives largely listed as activators | AID 2288, 2010 | 340,000 tested, under 10 active;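 also: miR-21 action dims this reporter so a rising signal means less miR-21 action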
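Luminescence from a firefly luciferase reporter carrying a miR-21 binding site downstream, stably expressed under a CMV promoter in HeLa cells that make miR-21 endogenously, reports miRNA modulation after 48 h compound exposure up to approximately 40uM final.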
ALDH1A1 block = qHTS Assay for Inhibitors of Aldehyde Dehydrogenase 1 (ALDH1A1) | Aldehyde dehydrogenase 1A1 (Homo sapiens), P00352 | Purified ALDH1A1, NADH fluorescence, propionaldehyde substrate | Potency, µM (doses to about 75.3 µM), actives largely listed as inhibitors | 220,000 tested, 7.3% active | AID 1030, 2008; active = well fitted inhibition curve with a large enough effect, not every such curve was filed as active; inconclusive = small, poorly fitted or top-dose-only effect, or another doubt; inactive = no such curve, though single readings can be large or run the other way
Target sequence (P00352 whole entry, looked up): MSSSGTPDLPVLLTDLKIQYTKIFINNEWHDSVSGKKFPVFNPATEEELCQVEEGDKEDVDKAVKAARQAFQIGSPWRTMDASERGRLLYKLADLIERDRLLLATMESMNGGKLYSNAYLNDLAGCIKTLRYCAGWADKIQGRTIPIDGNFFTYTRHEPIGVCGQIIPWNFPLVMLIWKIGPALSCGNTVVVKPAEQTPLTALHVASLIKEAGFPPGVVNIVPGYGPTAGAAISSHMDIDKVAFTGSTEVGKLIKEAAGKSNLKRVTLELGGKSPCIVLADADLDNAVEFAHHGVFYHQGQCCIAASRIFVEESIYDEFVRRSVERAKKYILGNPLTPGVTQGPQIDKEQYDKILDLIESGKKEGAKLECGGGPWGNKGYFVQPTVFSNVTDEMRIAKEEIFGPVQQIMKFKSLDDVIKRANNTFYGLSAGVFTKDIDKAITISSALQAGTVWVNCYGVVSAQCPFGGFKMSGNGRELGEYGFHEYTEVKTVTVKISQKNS
KDM4E inh = qHTS Assay for Inhibitors of Human Jumonji Domain Containing 2E (JMJD2E); Potency, µM (highest dose often 57.1 µM), hits mostly inhibitors; JMJD2E catalytic domain, FDH-coupled NADH fluorescence (FDH is formaldehyde dehydrogenase); 230,000 tested, 1.6% active; active = well fitted inhibition curve with a large enough effect, not every such curve was filed as active; inconclusive = small, poorly fitted or top-dose-only effect, or another doubt; inactive = no such curve, though single readings can be large or run the other way; also: nearly all actives have a fitted effect of over 50% in size
Sfp PPTase inh = qHTS Assay for Inhibitors of Bacillus subtilis Sfp phosphopantetheinyl transferase (PPTase); 4'-phosphopantetheinyl transferase ffp (Bacillus subtilis), Q9F4F7; 310,000 tested, 3.5% active; Biochemical Sfp PPTase activity, qHTS; AID 1490, 2009; Potency, µM, usual class: inhibitors;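 also: the enzyme is Sfp with the accession as filed and its product quenches rhodamine fluorescence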
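Step 1, compound plus 15 nM Sfp-PPTase, 15 min, room temperature. Step 2, add rhodamine-CoA (5 uM) and BHQ-2-YbbR (12.5 uM). Step 3, read 525/598 nm fluorescence at 0 and 30 min.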
Each line names hits and unclear results; the compound was inactive in the other large screens. Unless noted, calls follow the shape of the dose curve; as a rule, active = well fitted curve in the direction sought with a large enough effect; inconclusive = small, poorly fitted or top-dose-only effect, or another doubt; inactive = no such curve, though single readings can be large; an effect the other way counts as inactive or inconclusive.

O=C(NCc1ccco1)c1ccc(S(=O)(=O)N2CCCc3ccccc32)cc1	Lamin A splicing inconclusive, ALDH1A1 block 14.1µM
O=C(/C=C/c1ccccc1)C1=C(O)C(=O)N(CCO)C1c1ccccc1[N+](=O)[O-] (stereo unspecified)	G9a block 44.7µM, ALDH1A1 block inconclusive, KDM4E inh inconclusive, Sfp PPTase inh inconclusive
S=C(NCc1ccccc1)NNc1ccccc1	G9a block 40µM, ALDH1A1 block inconclusive (no result: Lamin A splicing)
COc1ccc2oc(C(=O)N(C)Cc3ccc(OC(F)F)cc3)c(C)c2c1	none (no result: Lamin A splicing, ALDH1A1 block, KDM4E inh)
O=C(Nc1cccc(S(=O)(=O)N2CCOCC2)c1)c1ccc2c(=O)n3c(nc2c1)CCCCC3	Lamin A splicing inconclusive, ALDH1A1 block 5.6µM
CCCc1nnc(NC(=O)CCC(=O)N2CCN(CCOc3ccc(C)cc3)CC2)s1	Lamin A splicing inconclusive, ALDH1A1 block inconclusive
COc1ccccc1-c1ccc(=O)n(CC(=O)NC2CCc3ccccc32)n1 (stereo unspecified)	miR-21 reporter inconclusive, Sfp PPTase inh 35.5µM
COC(=O)C1=CN(C(C)C)C=C(C(=O)OC)C1c1cccc(OC)c1	ALDH1A1 block inconclusive, KDM4E inh inconclusive
COc1ccc(N2Cc3cccc(C(=O)Nc4ccc(F)cc4)c3C2=O)cc1	none (no result: Lamin A splicing, ALDH1A1 block, KDM4E inh, Sfp PPTase inh)
CCOC(=O)c1sc(NC(=O)c2cccnc2)c(C#N)c1C	Lamin A splicing inconclusive, G9a block 11.2µM
c1ccc(Nc2nc(-c3cccs3)cs2)nc1	Lamin A splicing inconclusive, G9a block inconclusive
CCSc1n[nH]c(=S)s1	G9a block 1.41µM, ALDH1A1 block 1.78µM, KDM4E inh 25.1µM
CN(C)CCCCOc1cccc(Br)c1	G9a block 3.5µM, ALDH1A1 block inconclusive, Sfp PPTase inh 56µM
O=[N+]([O-])c1ccc2c(N=Nc3ccc4ccccc4c3O)c(O)cc(S(=O)(=O)O)c2c1	none (no result: Lamin A splicing, G9a block, miR-21 reporter, KDM4E inh, Sfp PPTase inh)
CN1C(=O)/C(=C/c2ccccc2OCc2ccccc2)NC1=S	G9a block inconclusive, ALDH1A1 block inconclusive
CCN(CC)S(=O)(=O)c1cccc(C(=O)N/N=C/c2cc(OC)c(O)c(OC)c2)c1	G9a block 10µM
O=C(NCc1ccccc1)C1=C[C@@H](c2ccc(Br)cc2)C[C@@H](OCCCCO)O1	G9a block inconclusive, ALDH1A1 block 25µM (no result: Lamin A splicing)
O=C(CN1CCCc2ccccc21)NC(=O)NCc1ccco1	G9a block inconclusive, Sfp PPTase inh 35.5µM
COc1ccc(NC(=S)Nc2cccc(Cl)c2)cc1OC	G9a block 50.1µM, ALDH1A1 block inconclusive, Sfp PPTase inh inconclusive
CN1CCN(S(=O)(=O)c2ccc(NC(=S)NC(=O)C3CCCCC3)cc2)CC1	G9a block inconclusive, ALDH1A1 block inconclusive (no result: Lamin A splicing)
CCCn1c(SCC(=O)NC2CCCCC2)nnc1C1CC1	none (no result: Lamin A splicing, G9a block, ALDH1A1 block, KDM4E inh)
COc1ccc(NC(=S)N2CCN(C(=O)c3ccco3)CC2)c(OC)c1	G9a block inconclusive, Sfp PPTase inh 39.8µM
CCCc1nnc(NC(=O)CCC(=O)N2CCN(CCn3c(C)ccc3C)CC2)s1	G9a block 70.8µM, ALDH1A1 block inconclusive, KDM4E inh inconclusive
CC(=O)c1cccc(NC(=O)Cn2nc(C(F)(F)F)c3c2CCC3)c1	none (no result: Lamin A splicing, ALDH1A1 block, KDM4E inh, Sfp PPTase inh)
O=C(N=NC(=O)c1ccc2c(O)n(C3CCCCC3)c(O)c2c1)c1cccnc1	ALDH1A1 block 2.24µM
CC(O)CNCCOc1ccccc1-c1ccccc1 (stereo unspecified)	G9a block 3.5µM, ALDH1A1 block 11µM, Sfp PPTase inh 71µM (no result: Lamin A splicing)
N#Cc1c(-c2ccco2)cc(-c2cccnc2)nc1N	G9a block 35.5µM, ALDH1A1 block inconclusive, KDM4E inh inconclusive
O=C(O)CC1S/C(=N/N=C/C=C/c2ccccc2)NC1=O (stereo unspecified)	G9a block 7.94µM, KDM4E inh inconclusive
CC(C)Cn1c(C23CC4CC(CC(C4)C2)C3)n[nH]c1=S	G9a block 3.16µM, Sfp PPTase inh inconclusive (no result: Lamin A splicing, ALDH1A1 block, KDM4E inh)
COc1ccc(NC(=O)c2ccc3c(=O)n4c(nc3c2)CCCCC4)cc1	none (no result: Lamin A splicing, G9a block, ALDH1A1 block, KDM4E inh)
Cc1ccsc1C(=O)Nc1n[nH]c(C(F)(F)F)n1	none (no result: Lamin A splicing, ALDH1A1 block)
COc1ccc(N(CC(=O)Nc2cccc(Cl)c2)S(=O)(=O)c2c(C)[nH]c(=O)[nH]c2=O)cc1	G9a block inconclusive (no result: Lamin A splicing, ALDH1A1 block, KDM4E inh, Sfp PPTase inh)
O=[N+]([O-])c1ccc(S(=O)(=O)Nc2ccc3c(c2)OCCO3)cc1	G9a block 39.8µM, Sfp PPTase inh inconclusive (no result: Lamin A splicing, ALDH1A1 block, KDM4E inh)

Source: PubChem BioAssay
